Among the data in PubChem BioAssay (EPA / NIEHS) are outcome and AC50 values, retold here.

The nature of assay [1]: ATG_CRE_CIS: Attagene CIS-FACTORIAL HepG2 Assay for human cAMP Responsive Element (CRE) binding protein 3 (AID 2282926). The note with it: HepG2 CRE cis-reporter, Attagene multiplexed mRNA; actives raise or lower the signal. Summed up:
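Transfected HepG2 were treated for 24 hours, then RNA was extracted and reporter cDNA amplified with sequence-specific primers. Labelled fragments were separated by capillary electrophoresis, and the CRE signal was fitted bidirectionally with DMSO as baseline.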

In assay [2] the target is CCAAT/enhancer-binding protein beta (Homo sapiens) (UniProt P17676). Nature of the assay: ATG_C_EBP_CIS: Attagene CIS-FACTORIAL HepG2 Assay for human CCAAT/Enhancer Binding Protein (C/EBP) beta (AID 2282927). The note with it: HepG2 Attagene cis-factorial transcription factor reporter; actives raise or lower the signal. In outline:
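Following a 24 h incubation with test chemical, transfected HepG2 cells yielded RNA whose reporter transcripts were quantified by RT-PCR and fluorescent capillary electrophoresis, with DMSO serving as baseline for bidirectional fitting.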

Assay [3] can be described thus: ATG_CMV_CIS: Attagene CIS-FACTORIAL HepG2 Assay for human CMV (Internal Marker) (AID 2282928).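 Also: endpoint acts as a background internal control marker rather than a target.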 The note with it: HepG2 CMV promoter reporter, transcription factor profiling; actives raise or lower the signal. In outline:
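After transient transfection of HepG2 with reporter transcription units driven by cis-regulatory promoters, cells receive test chemical for 24 h. Labeled reporter amplicons, digested with HpaI, are sized and quantified by capillary electrophoresis against DMSO.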

Assay [4] can be described thus: ATG_DR4_LXR_CIS: Attagene CIS-FACTORIAL HepG2 Assay for human Liver X Receptor (LXR), DR4 submotif (AID 2282929). The note with it: HepG2 Attagene DR4 cis-reporter, mRNA transcription; actives raise or lower the signal. Summed up:
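Measures endogenous transcription factor activity via a DR4-driven reporter transcript in human HepG2 cells. Compounds incubated 24 h; mRNA quantified by RT-PCR and capillary electrophoresis, analysed as gain or loss of signal versus DMSO.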

The target of assay [5] is Aryl hydrocarbon receptor (Homo sapiens) (UniProt P35869). Nature of the assay: ATG_Ahr_CIS: Attagene CIS-FACTORIAL HepG2 Assay for human Aryl Hydrocarbon Receptor (Ahr) (AID 2282930). To be noted: HepG2 AhR cis-factorial reporter transcription; actives raise or lower the signal. Summed up: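 Values derive from bidirectional fitting against DMSO negative control. Underlying signal: cis-element reporter mRNA in transiently transfected HepG2, harvested 24 h post-dose and measured by RT-PCR plus capillary electrophoresis.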

Assay [6] can be described thus: ATG_AP_1_CIS: Attagene CIS-FACTORIAL HepG2 Assay for human Activator Protein 1 (AP-1) (AID 2282931). The note with it: HepG2 Attagene cis-factorial AP-1 reporter mRNA; actives raise or lower the signal. In outline: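 Bidirectional concentration-response fitting against DMSO controls. Underlying signal: reporter mRNA from cis-promoter constructs in transiently transfected HepG2, measured after 24 h by RT-PCR and capillary electrophoresis.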

Assay [7] can be described thus: ATG_AP_2_CIS: Attagene CIS-FACTORIAL HepG2 Assay for human Activator Protein 2 (AP-2) (AID 2282932). The note with it: HepG2 AP-2 cis-reporter, Attagene transcription factor profiling; actives raise or lower the signal. In outline:
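HepG2 cells were transiently transfected with multiple cis-promoter reporter transcription units and dosed for 24 h. Reporter mRNA was measured by RT-PCR with capillary electrophoresis fluorescence; bidirectional fits relative to DMSO baseline.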

Assay [8] in a line: ATG_BRE_CIS: Attagene CIS-FACTORIAL HepG2 Assay for human Bone Morphogenetic Protein (BMP) Response Element (BRE) (AID 2282933). To be noted: HepG2 BMP response element reporter, Attagene transcription factor profiling; actives raise or lower the signal. In outline: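 After a 24 h chemical treatment, transiently transfected HepG2 cells were lysed for RNA; reporter transcripts were quantified by fluorescent RT-PCR and capillary electrophoresis, normalised to DMSO.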

Assay [9] deals with Transcription factor E2F1 (Homo sapiens) (UniProt Q01094). The assay is described as follows: ATG_E2F_CIS: Attagene CIS-FACTORIAL HepG2 Assay for human E2F Transcription Factor 1 (AID 2282935). To be noted: HepG2 Attagene cis-reporter, E2F reporter RNA transcripts; actives raise or lower the signal. Summed up:
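HepG2 cells transiently transfected with multiplexed cis-element reporter units, dosed for 24 h. Reporter mRNA measured by RT-PCR, 6-FAM primer-extension labeling, HpaI digestion and capillary electrophoresis; bidirectional fit versus DMSO baseline.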

A short description of assay [10]: ATG_M_61_CIS: Attagene CIS-FACTORIAL HepG2 Assay for M61 Transcription Factor (Internal Marker) (AID 2282937). The note with it: HepG2 Attagene CIS-FACTORIAL M61 internal marker reporter; actives raise or lower the signal. In outline:
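Fluorescence from labelled cDNA fragments, separated by capillary electrophoresis, quantifies reporter induction. HepG2 cells bearing transiently transfected cis-promoter MRTUs were incubated with test chemical for 24 h; DMSO defined baseline for gain/loss fitting.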

Assay [11] can be described thus: ATG_EGR_CIS: Attagene CIS-FACTORIAL HepG2 Assay for human Early Growth Response 1 (EGR1) (AID 2282938). The note with it: HepG2 Attagene CIS-FACTORIAL EGR reporter mRNA; actives raise or lower the signal. In outline:
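Cell-based multiplex transcription assay: HepG2 carrying transfected cis-element reporter units, 24 h chemical treatment. Fluorescence from capillary electrophoresis of RT-PCR products gives mRNA levels; fitting is bidirectional relative to DMSO.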

Assay [12] in a line: ATG_M_19_CIS: Attagene CIS-FACTORIAL HepG2 Assay for M19 Transcription Factor (Internal Marker) (AID 2282939). To be noted: HepG2 Attagene CIS-FACTORIAL M19 internal marker reporter; actives raise or lower the signal. Summed up: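 In this multiplexed cell assay, transiently transfected HepG2 reporter units report endogenous transcription-factor activity; after 24 hours of treatment, labelled reporter cDNA fragments are quantified by capillary electrophoresis and fitted bidirectionally against DMSO.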

Assay [13] is described as follows: ATG_Ets_CIS: Attagene CIS-FACTORIAL HepG2 Assay for human Erythroblast Transformation Specific (ETS) (AID 2282941). The note with it: HepG2 ETS cis-reporter transcription, actives raise or lower the signal. Summed up:
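Human HepG2 hepatoma cells were transiently transfected with promoter-driven reporter constructs and treated for 24 hours. Reporter transcripts were quantified by RT-PCR with fluorescent primer extension; bidirectional curve fitting used DMSO as reference.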

Assay [14] has as its target Hepatocyte nuclear factor 3-beta (Homo sapiens) (UniProt Q9Y261). Nature of the assay: ATG_FoxA2_CIS: Attagene CIS-FACTORIAL HepG2 Assay for human Forkhead box A2 (FOXA2) (AID 2282942). The note with it: HepG2 cis-reporter transcription factor activity, 24 h; actives raise or lower the signal. Summed up:
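In transiently transfected human HepG2 cells, promoter-driven reporter mRNA levels after 24 h chemical exposure are determined via RT-PCR with capillary electrophoresis. DMSO serves as baseline for bidirectional fitting.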

A short description of assay [15]: ATG_FoxO_CIS: Attagene CIS-FACTORIAL HepG2 Assay for human Forkhead box O (FoxO) (AID 2282943). The note with it: HepG2 Attagene cis-reporter, FoxO element, mRNA; actives raise or lower the signal. Summed up: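 Values reflect reporter mRNA induction or loss in HepG2 cells 24 h post-dosing, fitted bidirectionally with DMSO as negative control and baseline. Detection used RT-PCR and fluorescence capillary electrophoresis.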

The nature of assay [16]: ATG_GATA_CIS: Attagene CIS-FACTORIAL HepG2 Assay for human GATA Binding Protein (AID 2282944). The note with it: HepG2 GATA cis-element reporter, Attagene multiplex mRNA; actives raise or lower the signal. In outline:
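Measures endogenous transcription factor-driven reporter mRNA in HepG2 cells transiently carrying cis-regulated constructs. 24 h dosing; RNA via oligo(dT) reverse transcription, PCR, HpaI digestion, capillary electrophoresis; fitted relative to DMSO.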

Assay [17] is described as follows: ATG_GLI_CIS: Attagene CIS-FACTORIAL HepG2 Assay for human Zinc Finger Protein GLI1 (AID 2282945). The note with it: HepG2, Attagene cis-factorial reporter mRNA, GLI element; actives raise or lower the signal. Summed up:
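HepG2 cells transiently transfected with cis-promoter multiplexed reporter units report endogenous transcription factor activity. After 24 h chemical exposure, reporter mRNA was quantified by RT-PCR, 6-FAM labelling, HpaI digestion and capillary electrophoresis, with bidirectional fitting against DMSO.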

For assay [18], the target named is Bile acid receptor (Homo sapiens) (UniProt Q96RI1). The assay is described as follows: ATG_IR1_CIS: Attagene CIS-FACTORIAL HepG2 Assay for human Nuclear Receptor Subfamily 1 Group H Member 4 (NR1H4), IR1 submotif (AID 2282946). The note with it: IR1 reporter transcription, actives raise or lower the signal. In outline: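 Transient MRTU transfection, HepG2; 24 h dosing; RNA → RT-PCR → 6-FAM primer extension → HpaI digest → capillary electrophoresis fluorescence. Gain/loss of signal fitted relative to DMSO.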

Assay [19] addresses Retinoic acid receptor alpha (Homo sapiens) (UniProt P10276). The assay is described as follows: ATG_DR5_RAR_CIS: Attagene CIS-FACTORIAL HepG2 Assay for human Retinoic Acid Receptor Alpha (RARE), DR5 submotif (AID 2282934). The note with it: HepG2 Attagene cis-factorial RARE DR5 reporter, mRNA; actives raise or lower the signal. Summed up:
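Endpoint fitted in both directions relative to DMSO as negative control. It reflects DR5 cis-element reporter mRNA induction in transiently transfected HepG2 cells, measured 24 h after dosing through RT-PCR and fluorescent capillary electrophoresis.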

Activity calls are given as the source filed them. The calls were made as follows: active = hit-call score of the fitted dose curve at least 0.9, where 1 is the maximum; inactive = score below 0.9.

Chain of Hepatocyte nuclear factor 3-beta (Homo sapiens) (Q9Y261 whole entry, looked up): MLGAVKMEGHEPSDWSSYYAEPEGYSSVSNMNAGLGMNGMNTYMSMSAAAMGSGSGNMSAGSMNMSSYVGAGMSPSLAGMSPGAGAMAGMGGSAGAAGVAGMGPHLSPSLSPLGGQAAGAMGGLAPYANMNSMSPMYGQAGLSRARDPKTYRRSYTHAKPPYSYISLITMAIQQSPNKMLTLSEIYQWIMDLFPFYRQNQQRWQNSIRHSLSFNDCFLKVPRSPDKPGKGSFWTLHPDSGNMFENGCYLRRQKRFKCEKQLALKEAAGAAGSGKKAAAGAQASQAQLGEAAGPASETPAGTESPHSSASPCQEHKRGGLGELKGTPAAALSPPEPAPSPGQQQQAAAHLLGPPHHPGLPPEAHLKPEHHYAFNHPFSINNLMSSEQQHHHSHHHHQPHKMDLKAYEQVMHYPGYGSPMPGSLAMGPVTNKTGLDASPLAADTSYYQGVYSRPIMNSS
Chain of Transcription factor E2F1 (Homo sapiens) (Q01094 whole entry, looked up): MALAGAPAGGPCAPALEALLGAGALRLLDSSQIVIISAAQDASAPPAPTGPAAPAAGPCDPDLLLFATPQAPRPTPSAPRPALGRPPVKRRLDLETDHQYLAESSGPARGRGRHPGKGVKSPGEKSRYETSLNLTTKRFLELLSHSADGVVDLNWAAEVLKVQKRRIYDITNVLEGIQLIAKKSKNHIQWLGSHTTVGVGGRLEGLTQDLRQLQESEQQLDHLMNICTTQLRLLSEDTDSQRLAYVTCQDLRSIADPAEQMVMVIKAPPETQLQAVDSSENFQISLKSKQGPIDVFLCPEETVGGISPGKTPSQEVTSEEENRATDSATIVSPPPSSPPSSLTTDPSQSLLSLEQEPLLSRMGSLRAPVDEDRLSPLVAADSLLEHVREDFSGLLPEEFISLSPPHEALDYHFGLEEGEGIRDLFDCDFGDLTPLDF
Chain of CCAAT/enhancer-binding protein beta (Homo sapiens) (P17676 whole entry, looked up): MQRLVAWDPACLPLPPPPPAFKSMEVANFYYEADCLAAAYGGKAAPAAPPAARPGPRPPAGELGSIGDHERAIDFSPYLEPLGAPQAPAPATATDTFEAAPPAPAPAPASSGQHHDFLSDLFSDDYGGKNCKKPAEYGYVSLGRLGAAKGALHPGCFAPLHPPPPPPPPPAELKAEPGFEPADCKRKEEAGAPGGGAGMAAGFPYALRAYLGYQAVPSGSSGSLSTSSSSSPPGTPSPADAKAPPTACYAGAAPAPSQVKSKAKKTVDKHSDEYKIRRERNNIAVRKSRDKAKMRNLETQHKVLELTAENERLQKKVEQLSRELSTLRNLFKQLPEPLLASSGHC
Chain of Aryl hydrocarbon receptor (Homo sapiens) (P35869 whole entry, looked up): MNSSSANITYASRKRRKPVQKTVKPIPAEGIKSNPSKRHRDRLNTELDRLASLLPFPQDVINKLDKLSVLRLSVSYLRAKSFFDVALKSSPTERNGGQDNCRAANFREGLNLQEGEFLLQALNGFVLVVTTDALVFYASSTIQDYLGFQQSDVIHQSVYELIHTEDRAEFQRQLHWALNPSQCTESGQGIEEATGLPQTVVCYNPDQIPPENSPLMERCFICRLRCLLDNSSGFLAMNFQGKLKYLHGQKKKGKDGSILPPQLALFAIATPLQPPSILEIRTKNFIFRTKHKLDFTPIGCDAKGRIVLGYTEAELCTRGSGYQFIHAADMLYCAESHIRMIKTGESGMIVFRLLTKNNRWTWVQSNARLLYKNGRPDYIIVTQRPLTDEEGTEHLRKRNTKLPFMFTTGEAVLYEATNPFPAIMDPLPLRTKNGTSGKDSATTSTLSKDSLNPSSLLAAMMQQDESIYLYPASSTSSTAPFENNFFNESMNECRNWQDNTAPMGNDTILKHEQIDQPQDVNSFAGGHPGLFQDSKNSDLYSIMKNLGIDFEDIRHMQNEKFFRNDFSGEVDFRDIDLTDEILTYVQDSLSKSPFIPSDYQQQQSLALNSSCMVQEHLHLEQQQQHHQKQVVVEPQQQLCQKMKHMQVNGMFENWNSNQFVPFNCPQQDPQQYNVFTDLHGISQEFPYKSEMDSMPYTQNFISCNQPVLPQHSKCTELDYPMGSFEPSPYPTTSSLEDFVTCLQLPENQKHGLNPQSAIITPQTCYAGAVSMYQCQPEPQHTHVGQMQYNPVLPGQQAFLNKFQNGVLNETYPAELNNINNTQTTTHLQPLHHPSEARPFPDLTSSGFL
Chain of Bile acid receptor (Homo sapiens) (Q96RI1 whole entry, looked up): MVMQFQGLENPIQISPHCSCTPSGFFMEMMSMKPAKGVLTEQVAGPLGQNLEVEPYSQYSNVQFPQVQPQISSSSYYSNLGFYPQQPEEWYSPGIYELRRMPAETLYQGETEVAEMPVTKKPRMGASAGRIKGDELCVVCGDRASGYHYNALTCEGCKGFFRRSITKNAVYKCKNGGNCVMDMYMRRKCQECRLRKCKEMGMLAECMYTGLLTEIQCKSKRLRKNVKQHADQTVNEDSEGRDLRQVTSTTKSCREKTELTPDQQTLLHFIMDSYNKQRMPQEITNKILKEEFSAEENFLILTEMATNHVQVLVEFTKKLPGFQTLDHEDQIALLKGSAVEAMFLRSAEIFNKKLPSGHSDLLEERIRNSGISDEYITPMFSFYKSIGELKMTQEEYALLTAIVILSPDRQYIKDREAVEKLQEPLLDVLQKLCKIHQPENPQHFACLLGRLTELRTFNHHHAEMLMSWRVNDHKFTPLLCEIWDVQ
Chain of Retinoic acid receptor alpha (Homo sapiens) (P10276 whole entry, looked up): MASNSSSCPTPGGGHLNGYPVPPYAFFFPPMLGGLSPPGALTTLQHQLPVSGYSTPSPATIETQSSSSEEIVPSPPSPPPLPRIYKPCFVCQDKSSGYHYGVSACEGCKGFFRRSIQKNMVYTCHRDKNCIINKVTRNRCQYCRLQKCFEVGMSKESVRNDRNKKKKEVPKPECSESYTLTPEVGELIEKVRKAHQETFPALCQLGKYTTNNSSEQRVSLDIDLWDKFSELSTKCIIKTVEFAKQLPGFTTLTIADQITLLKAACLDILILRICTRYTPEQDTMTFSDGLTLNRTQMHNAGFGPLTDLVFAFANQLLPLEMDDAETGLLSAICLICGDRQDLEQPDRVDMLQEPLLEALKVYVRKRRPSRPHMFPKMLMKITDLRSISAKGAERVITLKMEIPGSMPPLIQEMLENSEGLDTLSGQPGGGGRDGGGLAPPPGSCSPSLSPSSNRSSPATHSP

As for `CCC(=NOC/C=C/Cl)C1=C(O)CC(C2CCOCC2)CC1=O` (configuration not stated), the outcome in [1], in assay [2], in assay [3], in [4], in assay [5] and in assay [6] was inactive. The call in assay [7], in [8], in assay [9], in [10], in assay [11] and in [12] was inactive. Further, the result in assay [13], in assay [14], in assay [15], in [16] and in assay [17] was inactive.
In the case of `COc1cc(OC)nc(Sc2cccc(Cl)c2C(=O)O)n1`, the outcome in assay [1], in assay [2], in assay [3], in [4], in [6] and in assay [7] was inactive. Besides, the call in assay [8], in assay [9], in assay [10], in assay [11], in assay [12] and in assay [13] was inactive. Besides, the outcome in [14], in [15] and in assay [17] was inactive.
With `CCC(CC)Nc1c([N+](=O)[O-])cc(C)c(C)c1[N+](=O)[O-]`, the compound was classed as inactive in assay [1], in [2], in assay [3], in assay [5], in assay [6] and in assay [7]. Besides, the call in [8], in [9], in [10], in assay [11], in [12] and in assay [13] was inactive. The result in [14], in assay [15] and in assay [17] was inactive. Besides, the concentration at half-maximal activity (AC50) (in general, the concentration at which the activity in the assay is half-maximal) is 37.9 µM (active) in assay [4] and 50 µM (active) in [18].
For the compound `CCCCOC(=O)c1ccccc1C(=O)O`, the result in assay [1], in [2], in assay [3], in [4], in assay [5] and in assay [6] was inactive. Also, the compound was called inactive in assay [7], in assay [8], in assay [19], in [9], in [10] and in assay [11]. For the same compound, the result in assay [12], in assay [13], in assay [15], in [17] and in assay [18] was inactive. For the same compound, the AC50 in assay [14] is 81.4 µM (active).
